Test results taken from ChEMBL document CHEMBL3988442, “University of Dundee, Small-Polar-MMV Screening Library” (2021).
In all, about 48,000 compounds went through this assay and about 13,000 (27%) showed an effect of 50% or more. This is one part of the list.

The compounds below were run on Wolbachia pipientis (assay: Anti-Wolbachia Cell-Based Screen). Conditions: 5 µM.
Format: functional
Design: scale not given: in the data most compounds retested in dose-response had high values

| SMILES | Percent Effect |
| --- | --- |
| COc1ccc(F)cc1S(=O)(=O)N1CCC(OC)CC1 | 11.35% |
| Cc1cc(C(=O)N2C[C@@H]3[C@@H](C2)OCC(=O)N3CC2CC2)no1 | 15.73% |
| O=C(O)C(F)(F)F.c1c2c(nn1CC1CCOCC1)C(CNC1CCOCC1)OCC2 (stereo not given) | -44.92% |
| Cc1cc(CNC(=O)N2CCCN(Cc3ccccc3)CC2)no1 | 3.243% |
| CS(=O)(=O)c1cc(Cl)cnc1C1CCN(C(=O)C2CCOCC2)CC1 | 98% |
| O=C1CSc2ccccc2N1CC(=O)N1CCCCC1c1nccs1 (stereo not given) | 2.391% |
| CCn1nnc2c1CCN(C(=O)c1ccc3c(c1)OCO3)C2COC (stereo not given) | -29.17% |
| COC(=O)CCCNC(=O)N1CCc2c(F)ccc(F)c2C1 | -9.292% |
| O=S(=O)(Cc1ccccc1F)NC(CO)c1ccco1 (stereo not given) | 6.014% |
| O=C(Nc1cc(C2CCOCC2)[nH]n1)c1ccc(Cl)cn1 | -26.34% |
| CC(C)(C)c1n[nH]c(C2CN(CCc3ccncc3)CCO2)n1 (stereo not given) | 18.66% |
| COc1ccc(C(C(=O)O)N2CCC(O)(c3cccnc3)CC2)cc1F (stereo not given) | -17.65% |
| Cc1cccc2c(CCNC(=O)NCCC[S+](C)[O-])c[nH]c12 (stereo not given) | 21.8% |
| O=C(O)C(F)(F)F.O=C(O)C(F)(F)F.O=C(O)C(F)(F)F.c1cc(CN2CCOCC3(CCN(CC4CCOCC4)CC3)C2)ccn1 | -16.5% |
| Cc1nc(C)c(C(=O)N2Cc3ccccc3OCC2CN(C)C)o1.Cl.Cl (stereo not given) | 85.27% |
| NS(=O)(=O)NCC1(c2ccccc2Br)CC1 | -0.7264% |
| Cc1cc(CNC(=O)Cc2cccs2)ccc1S(C)(=O)=O | -11.25% |
| O=C(NCCC1=CCCCC1)C1CCN(c2ccc3nncn3n2)CC1 | 0.9872% |
| CCc1cnc(N)nc1NCCn1cc(Cl)cn1 | -1.568% |
| CN1C[C@@H](C(=O)NC2CC2)[C@@]2(COc3ccc(F)cc3C2=O)C1 | 74.8% |
| CCOC(=O)N1CCN(c2nc(N)c3ccccc3n2)CC1.Cl | 10.93% |
| CN(Cc1ccncn1)C(=O)CCc1[nH]nc2c1CCCC2 | 105.8% |

| SMILES | Percent Effect |
| --- | --- |
| O=C(O)C(F)(F)F.c1cncc(CN2Cc3nccn3CC(Cn3cncn3)C2)c1 (stereo not given) | 126.5% |
| Cc1cn2nc(N3CCCC3Cn3cccn3)sc2n1 (stereo not given) | 112.3% |
| Cc1cc(NC(=O)N(C)CCN2CCN(c3ccccc3)CC2)on1 | -6.324% |
| CCS(=O)(=O)N1Cc2[nH]nc(COCc3cccnc3)c2C1.O=C(O)C(F)(F)F | 98.27% |
| CC(C)(C)c1nnc(NCC(=O)N2CCc3sccc3C2)s1 | 0.7468% |
| Cc1cccc(OC(C)C(=O)NCC2(N(C)C)CCCC2)c1 (stereo not given) | 4.772% |
| CN1CCN(C2CCN(Cc3noc(C4CC4)n3)CC2)C1=O | 10.17% |
| Cc1nn(C)c2ncc(NC(=O)N(C)Cc3cc(Cl)cn3C)cc12 | -3.854% |
| O=C(c1ccn[nH]1)N1CCCC(n2cncn2)C1 (stereo not given) | 8.656% |
| Cc1cccc(CN2CCC3(CCCN(C(=O)CN(C)C)C3)C2=O)n1 (stereo not given) | 1.32% |
| Cc1n[nH]c(C)c1NC(=O)CCc1cccc(C2CCCN(C)C2)n1 (stereo not given) | 122.5% |
| CCCc1nc(C)cc(N2CCNC(C(=O)NCc3cccnc3)C2)n1 (stereo not given) | 0.7849% |
| CN(C)CCNC(=O)CC1CCN(c2cccnn2)CC1 | 87.97% |
| CN(C)C(=O)Cc1ccccc1NCc1noc(-c2ccccc2)n1 | 11.76% |
| CN(Cc1nc2ccccc2[nH]1)C(=O)CN(C)c1ccc(Cl)cn1 | 9.224% |
| O=C(NCCc1nnc2n1CCCCC2)N1CCC2(CCCC2)CC1 | -8.228% |
| CS(=O)(=O)N[C@@H]1CCN(Cc2nccs2)[C@H]1Cc1ccncc1.O=C(O)C(F)(F)F.O=C(O)C(F)(F)F | -21.66% |
| CN(CCc1ccccn1)c1cnn(C)c(=O)c1Br | 101.4% |
| CCNc1ncc(C(=O)NC(CCN(C)C)c2ccccc2)cn1 (stereo not given) | 13.66% |
| CC(C)NC(=O)CCNC(=O)c1cc(F)ccc1NS(C)(=O)=O | -9.152% |
| O=C(Nc1ncc[nH]1)c1cc(-c2cccnc2)n[nH]1 | 118.3% |
| Cc1ccccc1C(CNc1ncnc2c1CCNC2)N(C)C (stereo not given) | 84.04% |

| SMILES | Percent Effect |
| --- | --- |
| CCn1ccnc1CN1CCCC(N(C)CCc2ccccc2)C1 (stereo not given) | 3.806% |
| COc1ccc(-c2n[nH]cc2CN2CCSCC2)c(OC)c1 | 5.008% |
| Cc1nc(NCCN2CCCC2=O)cc(C2CN(C)CCO2)n1 (stereo not given) | 121.4% |
| Cc1nc(C)n(CC2CCCN2CC(=O)Nc2nncs2)n1 (stereo not given) | -3.74% |
| CN1CCOCC12CCN(c1ccc(C#N)cc1)CC2.O=C(O)C(F)(F)F | -6.092% |
| O=C(CCC1CC1)N1CCC(n2cc(C3(O)CCCC3)nn2)CC1 | -0.3223% |
| CCc1nnc(CN(C)Cc2cccc(C(=O)Nc3cnn(C)c3)c2)o1 | -6.481% |
| Cc1ccc(C(C)NC(=O)N2CCN(S(C)(=O)=O)CC2)o1 (stereo not given) | 16.96% |
| Fc1ccc(-c2c[nH]c([C@@H]3COCCN3)n2)cc1 | -3.188% |
| O=c1[nH]c(CN2CCOC(Cn3cccn3)C2)nc2ccccc12 (stereo not given) | 108.3% |
| Cn1ccnc1-c1cccc(NC(=O)NCC(=O)NC(C)(C)C)c1 | -2.22% |
| COc1ccccc1CC1CCN(C(=O)CCc2ccccn2)CC1 | -10.18% |
| CC1CCN(C(=O)CN2CCC(c3n[nH]c(C4CC4)n3)CC2)CC1 | -23.79% |
| CC(C)c1nnc(N2C[C@@H]3CC[C@H](C2)N(CC2CCC2)C3)s1 | 78.31% |
| COc1ccccc1CC(C)(C)NC(=O)CNS(C)(=O)=O | -9.621% |
| Cc1n[nH]c(CN2CCN(C(=O)C3CCC3)[C@@H]3CS(=O)(=O)C[C@@H]32)n1 | -3.785% |
| CCC[C@H]1CN(C(=O)c2ccc3[nH]c(CO)nc3c2)C[C@@H]1N | 98.53% |
| Cc1n[nH]c(C2CN(C(=O)c3coc(Br)c3)CCO2)n1 (stereo not given) | -34.21% |
| CCCc1nc(NCCCO)c2c(n1)c(C)nn2CC | 2.078% |
| CCOC1COC2(CCN(Cc3cccnc3OC)CC2)C1.O=C(O)C(F)(F)F.O=C(O)C(F)(F)F (stereo not given) | 97.13% |
| CCc1nnc2n1CC(CNc1cnc3ccccc3n1)CC2 (stereo not given) | -8.213% |
